RORg inh: blocks mouse ROR gamma transcriptional activity; 310,000 compounds, 5.4% hits; Drosophila S2 Gal4-RORgamma UAS-luciferase reporter, 20 h; P51450; Potency, µM (top dose mostly 53.6 µM), actives largely listed as inhibitors; also: nearly all actives have a fitted effect of over 60% in size
Target sequence (P51450 whole entry, looked up, the tested form may be a part): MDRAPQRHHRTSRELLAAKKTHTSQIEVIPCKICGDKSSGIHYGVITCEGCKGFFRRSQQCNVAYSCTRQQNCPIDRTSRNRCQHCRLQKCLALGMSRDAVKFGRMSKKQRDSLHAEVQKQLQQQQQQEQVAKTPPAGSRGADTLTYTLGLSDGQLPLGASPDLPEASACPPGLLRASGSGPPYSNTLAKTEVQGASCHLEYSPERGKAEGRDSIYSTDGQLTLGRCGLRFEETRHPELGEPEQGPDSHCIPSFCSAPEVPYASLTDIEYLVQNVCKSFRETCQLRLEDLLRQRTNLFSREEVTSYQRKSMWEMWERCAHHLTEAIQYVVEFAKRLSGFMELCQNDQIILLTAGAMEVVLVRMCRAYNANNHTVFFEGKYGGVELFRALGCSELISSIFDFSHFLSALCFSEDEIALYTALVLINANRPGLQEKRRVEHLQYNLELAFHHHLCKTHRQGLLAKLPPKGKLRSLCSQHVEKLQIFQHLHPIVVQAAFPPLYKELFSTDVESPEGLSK
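ROR gamma transcriptional activity was tracked as Gal4-UAS luciferase output in stably transfected Drosophila Schneider cells, with compound added 1 hr before 700 uM copper sulfate induction and a 20 hr ambient-temperature incubation.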
Chronic BCR inh: blocks chronic active B-cell receptor signaling; ABC-DLBCL IkBa-CBG/CBR reporter, luminescence ratio, 4 h; 340,000 compounds, 0.05% hits; Potency, µM (series often up to 46.1 µM), hits mostly inhibitors; active = well fitted inhibition curve with a large enough effect in the signal ratio, with a control signal flat, not every such curve was filed as active; inconclusive = small, poorly fitted or top-dose-only effect, or effect the other way, or a change in a side signal; the % refers to the signal ratio
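TMD8 human ABC-DLBCL cells with doxycycline-inducible IκBα–green luciferase fusion and unfused red luciferase, in 0.5% FBS medium; compounds up to 46 uM, 4 h at 37C. Green/red luminescence ratio, filter-overlap corrected, fitted to concentration-response curves.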
Gal4-VP16 FLuc: counter-screen for ROR gamma inhibitors: Gal4-VP16 reporter; Drosophila S2 Gal4-VP16 UAS-luciferase, luminescence, 20 h; Potency, µM (titrated, usually from 53.6 µM), usual class: inhibitors; AID 2546; 310,000 compounds, 3.5% hits;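 also: Gal4-VP16 expression switched on by copper sulfate through the metallothionein promoter; nearly all actives have a fitted effect of over 50% in size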
Giardia kill: kills Giardia lamblia; activity change, % at 7.66 µM, hits read low; Giardia lamblia trophozoite viability; 340,000 compounds, 0.15% hits; in the data active = activity change below about -80%; inconclusive = between about -30% and that limit;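 also: parasites exposed to compound for two days anaerobically before the ATP read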
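Luminescent ATP signal served as the viability read-out, measured 15-30 min after adding ATP detection reagent to trophozoites that had been incubated with compounds for 48 hrs at 37 deg C anaerobically at 100 cells/well.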
MCF10A rereplic: DNA re-replication induction in MCF 10a cells. MCF 10A DNA re-replication, Hoechst nuclear intensity, 48 h. 350,000 compounds, 2.9% hits. AID 624296. Potency, µM (titrated, usually from 46.1 µM), most hits filed as activators; also: nearly all actives have a fitted effect of over 50% in size
SW480 rerep: DNA re-replication induction in SW480 cells; SW480 DNA re-replication, Hoechst DNA content imaging, 48 h; Potency, µM (highest dose often 46.1 µM), most hits filed as activators; 340,000 compounds, 1.8% hits; also: nearly all actives have a fitted effect of over 55% in size
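First, 250 cells per well were seeded. Next, compound or vehicle (23 nL) was pinned in, plates sat 48 hr at 37 C. Finally Hoechst was added for 40 min before fluorescence scanning.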
Large screens that a line does not name were inactive. Shown are actives, neighbours in structure and some others; about 8.3% of the full set was active somewhere. Unless noted, calls follow the shape of the dose curve; as a rule, active = well fitted curve in the direction sought with a large enough effect; inconclusive = small, poorly fitted or top-dose-only effect, or another doubt; inactive = no such curve, though single readings can be large; an effect the other way counts as inactive or inconclusive.

NC(=S)N/N=C\c1ccc(-c2cccc(Cl)c2Cl)o1	RORg inh 0.89µM, Chronic BCR inh inconclusive, Gal4-VP16 FLuc 1.1µM, MCF10A rereplic inconclusive
CC1CCCCC1NC(=O)CO/N=C/c1ccccc1OC(F)F (centres undefined)	none
Cc1cnc(C(=O)Nc2ccc(C)c(S(=O)(=O)N3CCCCCC3)c2)cn1	none (no result: RORg inh, Gal4-VP16 FLuc)
Cc1ccc(C(=O)Nc2ccc(CC(=O)O)cc2)o1	Chronic BCR inh inconclusive
COc1cc2c(cc1OC)/C(=C/c1ccc(Cl)cc1)C(=O)OC2	Chronic BCR inh inconclusive, MCF10A rereplic 13µM, SW480 rerep inconclusive
O=C(O)c1cc(-c2ccc3c(c2)OCCO3)n[nH]1	none
CCCCN(CC)CCNC(=O)c1cc2c(-c3ccc(Cl)cc3)nn(C)c2s1	MCF10A rereplic 18µM, SW480 rerep inconclusive
Cc1ccc(OCc2n[nH]c(=S)n2C2CCCCC2)cc1	RORg inh 1.4µM, Gal4-VP16 FLuc 3.5µM, MCF10A rereplic inconclusive
CCCCc1n[nH]c(=S)n1Cc1ccc(C)cc1	RORg inh 5.6µM, Gal4-VP16 FLuc inconclusive
O=c1[nH]c(-c2ccccc2F)nc2c1sc(=S)n2Cc1ccccc1	RORg inh inconclusive
O=C(N/N=C/c1cn(-c2ccccc2)nc1-c1cc2ccccc2o1)c1c[nH]c2ccccc12	RORg inh inconclusive
COc1ccc(CCNC(=O)/C=C/c2ccc3ccccc3n2)cc1OC	Chronic BCR inh inconclusive, MCF10A rereplic 16µM, SW480 rerep 21µM
O=C(NNC(=S)NCc1ccccc1)c1ccc(Br)cc1	RORg inh 7.94µM, Giardia kill inconclusive
C=CCNC(=S)N/N=C(\C)c1cccnc1	RORg inh 3.2µM, Chronic BCR inh inconclusive, Gal4-VP16 FLuc 20µM
CCc1nnc2c(Nc3ccc(Br)c(C)c3)nc3ccccc3n12	none (no result: RORg inh, Gal4-VP16 FLuc, Giardia kill, MCF10A rereplic, SW480 rerep)
O=c1oc2ccc(Cl)cc2nc1/C=C(\O)c1cccs1	RORg inh 8.9µM, Chronic BCR inh inconclusive, Gal4-VP16 FLuc 11µM
Cc1cccc(COc2ccc(/C=N/NC(=O)c3nnn(-c4nonc4N)c3C)cc2)c1	none
O=C(N/N=C/c1cccc(OC2CSC2)c1)c1ccccc1O	RORg inh 12.6µM, Chronic BCR inh inconclusive
Cc1ccc2c(C(=O)CN3CC(C)CC(C)C3)c(C)[nH]c2c1 (centres undefined)	none (no result: Giardia kill, MCF10A rereplic, SW480 rerep)
COc1ccc(CCNC(=O)c2cc3c(=O)n4cccc(C)c4nc3n(CC3CCCO3)c2=N)cc1 (centres undefined)	MCF10A rereplic 9.2µM, SW480 rerep 8.2µM
O=C(NCC(c1ccc2c(c1)OCO2)N1CCN(c2ccccc2)CC1)c1ccccc1F (centres undefined)	none (no result: RORg inh, Gal4-VP16 FLuc, Giardia kill, MCF10A rereplic, SW480 rerep)
Cc1ccc(NC(=S)NNC(=S)NC2CCCCC2)cc1	RORg inh 15.8µM, Gal4-VP16 FLuc inconclusive
CCOc1ccc(-c2nnc(-c3cccs3)o2)cc1OCC	none
C/C(=N\NC(=O)c1cc(-c2ccccc2C)nc2ccccc12)c1cccnc1	RORg inh inconclusive
COc1ccccc1NC(=O)CSc1n[nH]c(-c2ccco2)n1	none (no result: RORg inh, Chronic BCR inh, Gal4-VP16 FLuc)
Fc1ccc2c(c1)C1C=CCC1C(c1cc3c(cc1Br)OCO3)N2 (centres undefined)	Chronic BCR inh inconclusive, MCF10A rereplic 23µM, SW480 rerep inconclusive
O=C(Nc1nnc(-c2ccco2)o1)c1ccc(S(=O)(=O)N2CCCC2)cc1	Chronic BCR inh inconclusive
Cc1cccnc1CN1CCN(Cc2nc(Cc3cccc(F)c3)no2)CC1	RORg inh 13µM
CC1CC(=O)N(c2ccc(NCc3ccccc3Cl)c([N+](=O)[O-])c2)C1=O (centres undefined)	none
COc1ccc2o/c(=N\O)c(C(=O)Nc3ccccc3OC)cc2c1	RORg inh 2.8µM, Chronic BCR inh inconclusive, Gal4-VP16 FLuc inconclusive
O=C(CN(Cc1cccs1)C(=O)CSc1nnc(COc2ccccc2)o1)NC1CCCC1	MCF10A rereplic 10.3µM, SW480 rerep inconclusive
CC(=O)c1cccc(NC(=O)CSc2nnc3ccc(-c4ccc(Br)cc4)nn23)c1	none (no result: RORg inh, Gal4-VP16 FLuc, Giardia kill, MCF10A rereplic, SW480 rerep)
O=C(Nc1ccc(F)cc1)Nc1sccc1-c1nc2ccccc2s1	RORg inh inconclusive, Chronic BCR inh inconclusive, Gal4-VP16 FLuc inconclusive, MCF10A rereplic inconclusive
CNC(=O)CC(CC(=O)c1ccccc1)c1ccccc1 (centres undefined)	Chronic BCR inh inconclusive (no result: RORg inh, Gal4-VP16 FLuc)
CCOc1ccc(NC(=O)Cc2ccc(S(=O)(=O)N3CCOCC3)s2)cc1OCC	Giardia kill inconclusive
CCOP(=O)(OCC)C(NC(=O)c1cc([N+](=O)[O-])cc([N+](=O)[O-])c1)C(F)(F)F (centres undefined)	MCF10A rereplic inconclusive
Cc1cc(NC(=O)c2ccccc2F)n(C(C)(C)C)n1	SW480 rerep inconclusive
Brc1ccc(-c2nnc(-c3ccccc3Br)o2)cc1	none
Cc1cc(C)c2sc(NC(=O)c3ccc([N+](=O)[O-])o3)nc2c1	RORg inh 5.01µM, Chronic BCR inh inconclusive, Gal4-VP16 FLuc 10µM, Giardia kill -81.2, MCF10A rereplic 20.6µM, SW480 rerep inconclusive
COc1ccc(C(=O)CC(=O)c2ccc(F)cc2)cc1	none (no result: RORg inh, Chronic BCR inh, Gal4-VP16 FLuc)
COc1ccc2nc(NC(=O)c3ccc(F)cc3)sc2c1	RORg inh 11µM, Chronic BCR inh inconclusive
O=C(NCCc1ccc(C(F)(F)F)cc1)c1ccc(Cl)nc1	RORg inh inconclusive
O=C(c1cccn2c(=O)c3ccccc3nc12)N1CCN(Cc2ccc3c(c2)OCO3)CC1	none
COc1cc(C(c2c(C)[nH][nH]c2=O)c2c(C)[nH][nH]c2=O)ccc1OCc1ccc([N+](=O)[O-])cc1	RORg inh 6.3µM, Chronic BCR inh inconclusive, Gal4-VP16 FLuc inconclusive, MCF10A rereplic 21µM, SW480 rerep inconclusive
O=C(CCCOc1ccc(Cl)cc1Cl)N/N=C/c1ccccc1	Chronic BCR inh inconclusive, Gal4-VP16 FLuc inconclusive, MCF10A rereplic inconclusive, SW480 rerep 1.64µM
CN(C)CC(O)CN(c1ccccc1)c1ccccc1 (centres undefined)	none
Cc1cc(C)c2nc(NNC(=O)c3ccc(S(=O)(=O)N4CC(C)CC(C)C4)cc3)sc2c1 (centres undefined)	RORg inh 2µM, Gal4-VP16 FLuc 7.9µM, MCF10A rereplic inconclusive, SW480 rerep inconclusive
CCn1nc(C)cc1C(=O)N(C)C1CCCN(Cc2ccccc2F)C1 (centres undefined)	none
COCCn1c(=NC(=O)CSC(C)=O)sc2cc(OC)ccc21	none
O=C(NC(=S)NCC1CCCO1)c1ccc(Cl)cc1 (centres undefined)	RORg inh 11µM, Gal4-VP16 FLuc inconclusive
CC(C)Oc1ccc(Cn2c(-c3ccco3)n[nH]c2=S)cc1	RORg inh 2.8µM, Gal4-VP16 FLuc 4.5µM
COc1ccc(/C=N/Nc2ncnc3sc(C)c(C)c23)cc1	RORg inh inconclusive, Chronic BCR inh inconclusive, Gal4-VP16 FLuc 4.47µM, MCF10A rereplic inconclusive
COc1ccc(C(=O)NCCSc2ccccc2)cc1	RORg inh 11µM, Chronic BCR inh inconclusive, Gal4-VP16 FLuc inconclusive, MCF10A rereplic inconclusive
O=C(/C=C/NNC(=O)c1ccc(Br)cc1)c1ccccc1	RORg inh inconclusive, Chronic BCR inh inconclusive, MCF10A rereplic inconclusive, SW480 rerep inconclusive
CC(C)(C)N1C(=O)[C@H]2[C@H]3[C@H](O)[C@H](O)C/C(=N/OCc4ccccc4)[C@H]3CC[C@@H]2C1=O	none (no result: Chronic BCR inh, Giardia kill, MCF10A rereplic, SW480 rerep)
Cc1cc(-n2c(C)nc3ccccc3c2=O)ccc1NC(=O)c1cccc([N+](=O)[O-])c1	none (no result: RORg inh, Gal4-VP16 FLuc, Giardia kill, MCF10A rereplic, SW480 rerep)

From PubChem
